Among the data in PubChem BioAssay (Tox21) are Potency values, retold here.

“And” between values parts separate entries of the source, which are not always exact repeats. Equal values may be shown once. Records with an inconclusive call do not appear. The source made the active and inactive calls. Unless noted, calls follow the shape of the dose curve; as a rule, active = well fitted curve in the direction sought with a large enough effect in the repeat runs; inconclusive = weak or mixed curves; inactive = no such curve, though single readings can be large; an effect the other way counts as inactive or inconclusive. Positions of bridges follow the written chain, without caps; N, C: chain ends. Non-standard residues stand in square brackets, D forms with d. Residues, ends and D or L forms follow the SMILES beside them. *: point of attachment. X2 = CC[C@H](C)CCCCC(=O)*; Dab = NCC[C@H](N)C(=O)O

A short description of assay [1]: qHTS assay to identify small molecule antagonists of the glucocorticoid receptor (GR) signaling pathway - cell viability counter screen (AID 720693; also: nearly all actives have a fitted effect of over 55% in size; also: potency is read from the fitted curve at half-maximal effect). (In general: qHTS replaces the single test concentration by a dilution series.)
Assay [2] in a line: qHTS assay for identifying genotoxic compounds that show differential cytotoxicity against isogenic chicken DT40 cell lines with known DNA damage response pathways - wild type cell line (AID 743012). Also: nearly all actives have a fitted effect of over 60% in size. Also: potency is read from the fitted curve at half-maximal effect. The method, boiled down: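 Parental DNA repair-proficient DT40 cells, 300 per well, were pre-incubated ~0.5 h at 37 C/5% CO2, pin-dosed with compounds in DMSO, then incubated 40 h. Viability was read as CellTiter-Glo luminescence after 30 min at room temperature.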

Assay [3] in a line: qHTS assay for identifying genotoxic compounds that show differential cytotoxicity against isogenic chicken DT40 cell lines with known DNA damage response pathways - Rev3 mutant cell line (AID 743014). Also: nearly all actives have a fitted effect of over 55% in size. Also: potency is read from the fitted curve at half-maximal effect.
The nature of assay [4]: qHTS assay for identifying genotoxic compounds that show differential cytotoxicity against isogenic chicken DT40 cell lines with known DNA damage response pathways - Rad54/Ku70 mutant cell line (AID 743015). Also: nearly all actives have a fitted effect of over 60% in size. Also: potency is read from the fitted curve at half-maximal effect.
A short description of assay [5]: qHTS assay to identify small molecule antagonists of the androgen receptor (AR) signaling pathway using the MDA cell line - cell viability counter screen (AID 743041; also: nearly all actives have a fitted effect of over 45% in size; also: potency is read from the fitted curve at half-maximal effect). The method in brief: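 MDA-kb2 AR-luc cells (MMTV-luciferase, AR/GR responsive) treated with compounds plus R1881 agonist for 16 h at 37C. CellTiter-Fluor added at 15.5 h; fluorescence read after 30 min in the same wells.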

Assay [6] in a line: qHTS assay to identify small molecule antagonists of the androgen receptor (AR) signaling pathway - cell viability counter screen (AID 743033; also: nearly all actives have a fitted effect of over 45% in size).
Assay [7] deals with Androgen receptor (Homo sapiens) (UniProt P10275). Kind of assay: qHTS assay to identify small molecule agonists of the androgen receptor (AR) signaling pathway (AID 743036; active = well fitted activation curve with a large enough effect in the signal ratio in the repeat runs, with a control signal flat, not every such curve was filed as active; the % refers to the signal ratio; also: potency is read from the fitted curve at half-maximal effect). The method, boiled down: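 Quantitative HTS of the Tox21 10K library in HEK293 cells bearing a stably integrated UAS-controlled beta-lactamase reporter. Compound exposure lasted 16 h at 37C. Reporter activity was detected by FRET substrate fluorescence after 2 h at room temperature.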
Sequence of Androgen receptor (Homo sapiens) (P10275 whole entry, looked up): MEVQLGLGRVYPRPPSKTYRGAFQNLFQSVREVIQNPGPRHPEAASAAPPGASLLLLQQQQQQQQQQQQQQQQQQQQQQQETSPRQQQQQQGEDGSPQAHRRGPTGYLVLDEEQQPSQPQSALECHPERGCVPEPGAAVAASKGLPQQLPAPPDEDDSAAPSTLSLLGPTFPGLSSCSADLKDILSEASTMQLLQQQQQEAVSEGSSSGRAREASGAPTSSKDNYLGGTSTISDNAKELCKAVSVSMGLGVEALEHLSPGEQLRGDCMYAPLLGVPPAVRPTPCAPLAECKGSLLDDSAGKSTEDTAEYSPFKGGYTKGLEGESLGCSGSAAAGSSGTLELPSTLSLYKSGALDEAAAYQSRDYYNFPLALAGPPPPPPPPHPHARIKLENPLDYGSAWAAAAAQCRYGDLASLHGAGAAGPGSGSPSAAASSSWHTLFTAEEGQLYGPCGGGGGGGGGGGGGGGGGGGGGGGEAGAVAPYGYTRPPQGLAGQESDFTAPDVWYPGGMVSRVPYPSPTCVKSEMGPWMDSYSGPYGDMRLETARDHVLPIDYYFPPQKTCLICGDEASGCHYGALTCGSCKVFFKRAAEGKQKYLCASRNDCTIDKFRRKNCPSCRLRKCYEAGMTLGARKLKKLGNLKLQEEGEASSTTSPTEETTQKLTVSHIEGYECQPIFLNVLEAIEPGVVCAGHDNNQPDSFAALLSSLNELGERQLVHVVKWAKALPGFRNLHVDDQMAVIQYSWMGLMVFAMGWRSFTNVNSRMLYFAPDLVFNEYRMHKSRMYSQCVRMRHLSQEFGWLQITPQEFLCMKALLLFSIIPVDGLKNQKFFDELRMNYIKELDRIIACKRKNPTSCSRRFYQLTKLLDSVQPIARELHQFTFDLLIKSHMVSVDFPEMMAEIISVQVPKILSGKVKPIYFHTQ

For assay [8] the target is unchanged. Kind of assay: qHTS assay to identify small molecule agonists of the androgen receptor (AR) signaling pathway using the MDA cell line (AID 743040; also: potency is read from the fitted curve at half-maximal effect; nearly all actives have a fitted effect of over 20% in size). The method, boiled down:
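MDA-kb2 breast carcinoma cells carrying MMTV-luciferase (responsive to AR and GR), plated 5 h then treated 16 h with compounds at 37C, 0% CO2. Read-out was ONE-Glo luminescence after 30 min at room temperature.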

For assay [9] the target is unchanged. Put plainly: qHTS assay to identify small molecule antagonists of the androgen receptor (AR) signaling pathway using the MDA cell line (AID 743042; also: nearly all actives have a fitted effect of over 55% in size). The method, boiled down:
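MDA-kb2 breast carcinoma cells carrying MMTV-luciferase (AR/GR responsive) were co-treated with compounds and the agonist R1881 for 16 h at 37C. Inhibition read as ONE-Glo luminescence; CellTiter-Fluor fluorescence measured in parallel for cytotoxicity.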

As for `CC(C)(C)CC(C)(C)c1cc(Cc2cc(C(C)(C)CC(C)(C)C)cc(-n3nc4ccccc4n3)c2O)c(O)c(-n2nc3ccccc3n2)c1`, the Potency result in assay [1], in [2], in [3], in assay [4] and in [5] was “inactive” in each case.

As for `O=C(Cn1c(=O)sc2ccc(Cl)cc21)N1CCN(CCO)CC1`, the Potency entry in assay [1], in assay [2], in assay [3], in assay [4] and in [5] was “inactive” each time.

For `C/C1=C2N=C(/C=C3N=C(/C(C)=C4\[N-][C@@](C)([C@@H]5N=C1[C@](C)(CCC(=O)NCC(C)OP(=O)(O)O[C@H]1[C@@H](O)[C@@H](n6cnc7cc(C)c(C)cc76)O[C@@H]1CO)[C@H]5CC(N)=O)[C@@](C)(CC(N)=O)[C@@H]4CCC(N)=O)[C@@](C)(CC(N)=O)[C@@H]\3CCC(N)=O)C(C)(C)[C@@H]/2CCC(N)=O.CC(=O)O.[Co]` (stereo partly drawn), the Potency result in assay [1], in assay [2], in assay [3] and in assay [6] was “inactive” each time.

Regarding `CC(C)[C@H](N)C(=O)OCC(CO)OCn1cnc2c(=O)[nH]c(N)nc21` (stereo partly drawn), the Potency entry in assay [1], in assay [2], in [3], in assay [6] and in assay [5] was “inactive” each time.

Turning to `CC1(C)S[C@@H]2[C@H](NC(=O)C(N)c3ccccc3)C(=O)N2[C@H]1C(=O)OC1OC(=O)c2ccccc21` (stereo partly drawn), the Potency result in assay [1], in assay [2], in assay [3], in [4] and in assay [5] was “inactive” each time.

For the compound `C[C@]12CCC(=O)C[C@@H]1CC[C@@H]1[C@@H]2CC[C@]2(C)C=CC[C@@H]12`, the Potency result in assay [1], in assay [2], in [3], in assay [6] and in assay [5] was “inactive” in each case.

On to `CC1=C(/C=C/C(C)=C/C=C/C(C)=C/C=C/C=C(C)/C=C/C=C(C)/C=C/C2=C(C)C(=O)CCC2(C)C)C(C)(C)CCC1=O`, for which the Potency entry in [1], in assay [2], in assay [3], in assay [4] and in [5] was “inactive” each time.

`C[C@]12CC[C@@H]3c4ccc(OC(=O)c5ccccc5)cc4CC[C@H]3[C@@H]1CC[C@@H]2O`: the Potency entry in assay [1], in assay [5] and in [9] was “inactive” throughout. In addition, the Potency in assay [2] is 2.98 µM (active); in assay [3] it was 9.44 µM (active); in assay [7], 3.38 µM (active); in assay [8], 1.33 µM (active).

For `C#C[C@]1(OC(C)=O)CC[C@H]2[C@@H]3CCC4=CC(=O)CC[C@@H]4[C@H]3CC[C@@]21C`, the Potency was 6.01 µM (active) in assay [1], 4.22 µM (active) in assay [2], 10.6 µM (active) in assay [3] and 8.41 µM (active) in [4]. In addition, in [5], the Potency result is “inactive”.

In the case of `CC(=O)Nc1ccc(NC(=S)NC(=O)c2ccc(C(C)(C)C)cc2)cc1`, the Potency result in assay [1], in assay [6] and in assay [5] was “inactive” throughout. The Potency in assay [2] and in assay [3] was 2.66 µM (active) in each case.

Take `O=C(NNCS(=O)(=O)O)c1ccncc1`: the Potency entry in assay [1], in assay [2], in assay [3], in [6] and in [5] was “inactive” each time.

For `CC[C@H](C)CCCCC(=O)N[C@@H](CCN)C(=O)N[C@H](C(=O)N[C@@H](CCN)C(=O)N[C@H]1CCNC(=O)[C@H]([C@@H](C)O)NC(=O)[C@H](CCN)NC(=O)[C@H](CCN)NC(=O)[C@H](CC(C)C)NC(=O)[C@@H](CC(C)C)NC(=O)[C@H](CCN)NC1=O)[C@@H](C)O` (X2-[Dab]T[Dab][Dab][Dab][dL]L[Dab][Dab]T; lactam 4-C), the Potency result in assay [1], in assay [2], in assay [3], in [6] and in assay [5] was “inactive” in each case.

With `CCNC(=O)[C@@H]1CCCN1C(=O)[C@H](CCCN=C(N)N)NC(=O)[C@H](CC(C)C)NC(=O)[C@@H](CC(C)C)NC(=O)[C@H](Cc1ccc(O)cc1)NC(=O)[C@H](CO)NC(=O)[C@H](Cc1c[nH]c2ccccc12)NC(=O)[C@H](Cc1cnc[nH]1)NC(=O)[C@@H]1CCC(=O)N1`, the Potency entry in [1], in [2], in assay [3], in [4] and in assay [5] was “inactive” each time.

Turning to `COc1ccc(C[C@H](N)C(=O)N[C@H]2[C@@H](O)[C@H](n3cnc4c(N(C)C)ncnc43)O[C@@H]2CO)cc1`, the Potency was 4.77 µM (active) in [1], 0.841 µM (active) in [2], 0.75 µM (active) in [3] and 7.5 µM (active) in [5]. The Potency result in assay [4] was “inactive”.

Consider `Clc1cc(Cl)c(OCC#CI)cc1Cl`, for which the Potency entry in [1] was “inactive”. Besides, the Potency in assay [2] is 1.68 µM (active); in assay [4] it was 2.66 µM (active).

Take `C/C1=C2N=C(/C=C3N=C(/C(C)=C4\[N-]C(C(CC(N)=O)C4(C)CCC(=O)NCC(C)OP(=O)([O-])OC4C(CO)OC(n5cnc6cc(C)c(C)cc65)C4O)C4(C)N=C1C(CCC(N)=O)C4(C)CC(N)=O)C(CCC(N)=O)C\3(C)C)C(CCC(N)=O)C/2(C)CC(N)=O.[CH3-].[Co+3]` (stereo not drawn): the Potency entry in assay [1], in [2], in [3] and in [6] was “inactive” in each case. In [5], the Potency was 23.7 µM (active).

For the compound `CCC(=O)O[C@@H]1CC(=O)O[C@H](C)C/C=C/C=C/[C@H](O)[C@H](C)C[C@H](CC=O)[C@H](O[C@@H]2O[C@H](C)[C@@H](O[C@H]3C[C@@](C)(O)[C@@H](OC(=O)CC)[C@H](C)O3)[C@H](N(C)C)[C@H]2O)[C@H]1OC`, the Potency result in assay [1], in [2], in [3], in assay [6] and in assay [5] was “inactive” each time.

For the compound `NCc1ccccc1CC(=O)N[C@@H]1C(=O)N2C(C(=O)O)=C(CSc3nnnn3CC(=O)O)CS[C@H]12`, the Potency result in assay [1], in assay [2], in [3], in [4] and in assay [5] was “inactive” in each case.

For the compound `COC(=O)[C@H]1[C@H]2C[C@@H]3c4[nH]c5ccccc5c4CCN3C[C@H]2C[C@@H](OC(=O)c2cc(OC)c(OC)c(OC)c2)[C@@H]1OC`, the Potency entry in assay [1] and in assay [5] was “inactive” in each case. The Potency was 1.06 µM (active) and 11.9 µM (active) in assay [2]; 1.68 µM (active) and 21.1 µM (active) in assay [3]; 1.68 µM (active) and 26.6 µM (active) in [4].

Take `C=CCN1CCCC1CNC(=O)c1cc(S(N)(=O)=O)cc(OC)c1OC` (stereo not drawn): the Potency entry in [1], in assay [2], in [3], in assay [6] and in assay [5] was “inactive” in each case.

For the compound `OC[C@@H](O)C(O)[C@H](O)CO`, the Potency result in assay [1], in assay [2], in assay [3], in [4] and in assay [5] was “inactive” in each case.

`C[C@@](Cc1ccc(O)c(O)c1)(NN)C(=O)O`: the Potency result in assay [1] and in [6] was “inactive” each time. The Potency in assay [2] and in [3] was 29.8 µM (active) each time.
